Data from PubChem BioAssay.
Active and inactive are the calls of the source.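 How the source made its calls, unless noted: active means NADPH fluorescence slope more negative than the mean of all samples by about 3 SD, 99.7% confidence; inactive means the rest.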

Legend:
[1] = inhibitors of TNFa-induced NFkB p65 translocation, primary screen, imaging, HUVEC, MLSMR starter and 10KST1 sets (AID 438;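 active means inhibition above 20% together with a positive visual image hit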;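 further: compound added about 3h40 before a 20 min TNFalpha stimulation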;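 on inhibition: signal is the nuclear over cytoplasmic p65 intensity ratio per well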); details: HUVEC TNFa-induced p65 nuclear translocation; cell count: measured here: nuclei count (cytotoxicity indicator), at 2.08 µM; inhibition: at 2 µM, stronger effect = higher value, 0% TNFa-plus-vehicle, 100% no-TNFa wells
[2] = reduction of polyQ htt aggregates in cells – imaging, exon1htt(103Q)mCFP cells, high-content imaging, primary screen (AID 483;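 active means visual image review flags a hit and inhibition of aggregation exceeds 20%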;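 further: compound exposure lasted 3 days before fixation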;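 on nuclei count: percent of the per-plate median nuclei count of sample wells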); details: exon1htt(103Q)mCFP cell line, aggregate imaging, at 2 µM; inhibition of aggregation: stronger effect = higher value; nuclei count: measured here: cell count, toxicity
[3] = endothelial E-selectin expression blockers – imaging, HUVEC, immunofluorescence, MLSMR starter and 10KST1 sets, primary screen (AID 487;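 active means visually confirmed hit in the image check and inhibition above 20%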;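 on inhibition: signal is fraction of cell area covered by stained E-selectin grains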;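 on nuclei count: 100% = median nuclei count of all wells on the same plate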); details: HUVEC TNFalpha-induced E-selectin immunofluorescence imaging, at 2 µM; inhibition: stronger effect = higher value; nuclei count: measured here: cell number, toxicity
[4] = molecular target: Voltage-gated potassium channel subunit beta-2 (Rattus norvegicus) (UniProt P62483); assay: inhibitors of rat Kvbeta2 reductase activity – biochemical, NADPH fluorescence, primary screen (AID 622;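 active means fluorescence slope higher than the sample average by over 3 SD, cut at about -0.22 in these data, passing the limit was not always enough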;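 further: slope of raw intensity against log time taken from 70 to 1610 s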); details: recombinant KvBeta, 4-cyanobenzaldehyde reduction, at 10 µM, stronger effect = higher value
[5] = molecular target: Voltage-gated potassium channel subunit beta-2 (Rattus norvegicus) (UniProt P62483); assay: enhancers of rat Kvbeta2 NADPH turnover – biochemical, NADPH fluorescence, primary screen (AID 623); details: Recombinant KvBeta, NADPH fluorescence decrease slope, 10 min; at 10 µM; stronger effect = lower value;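 further: fluorescence intensity change per second fitted from 20 to 320 s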
[6] = molecular target: Alpha-2C adrenergic receptor (Homo sapiens) (UniProt P18825); assay: compounds altering alpha2C-coupled GIRK flux – cell-based, HEK293 alpha2C/GIRK1/2, thallium flux, primary screen (AID 624;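 active means fluorescence slope after compound addition differing from the mean of all screened samples at 99.7% confidence, in either direction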;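 further: slope of fluorescence ratio to pre-addition baseline per second over 15 to 24 s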); details: thallium flux BTC fluorescence, at 10 µM, actives lie on both sides
[7] = blockers of RIG-like receptor reporter activation – cell-based, Sendai virus stimulus, luciferase, 10K MLSCN set, TLR/RLR signaling modifier project, primary screen (AID 602276;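 active means inhibition at or above 50% at 10 µM; inactive means inhibition below 50%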;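 further: firefly luciferase from ISG56 promoter only with Renilla not read in this screen; 0% = Sendai virus plus DMSO and 100% = medium plus DMSO without virus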); details: HEK293 RL24 IRF3 luciferase reporter, at 10 µM, stronger effect = higher value
[8] = TLR3 IRF3 reporter activation blockers – cell-based, poly I:C stimulus, luciferase, 10K MLSCN set, primary screen (AID 602277;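 active means inhibition of the reporter signal at or above 50%; inactive means inhibition below 50%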); details: HEK293-TLR3 RL24 IRF3 luciferase reporter, at 10 µM, stronger effect = higher value

Chain of Alpha-2C adrenergic receptor (Homo sapiens) (P18825 whole entry, looked up): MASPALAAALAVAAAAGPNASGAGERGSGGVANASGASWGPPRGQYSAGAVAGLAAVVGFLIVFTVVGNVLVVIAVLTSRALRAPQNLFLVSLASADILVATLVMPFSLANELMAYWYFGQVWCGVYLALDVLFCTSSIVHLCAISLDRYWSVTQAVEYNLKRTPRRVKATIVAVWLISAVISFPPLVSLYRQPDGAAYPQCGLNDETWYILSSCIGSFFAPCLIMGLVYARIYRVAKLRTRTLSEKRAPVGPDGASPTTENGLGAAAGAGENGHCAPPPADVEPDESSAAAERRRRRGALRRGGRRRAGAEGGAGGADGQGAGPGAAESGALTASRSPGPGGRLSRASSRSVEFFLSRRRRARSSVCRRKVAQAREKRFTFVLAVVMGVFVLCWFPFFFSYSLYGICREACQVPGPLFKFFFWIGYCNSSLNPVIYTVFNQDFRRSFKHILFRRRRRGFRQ
Chain of Voltage-gated potassium channel subunit beta-2 (Rattus norvegicus) (P62483 whole entry, looked up): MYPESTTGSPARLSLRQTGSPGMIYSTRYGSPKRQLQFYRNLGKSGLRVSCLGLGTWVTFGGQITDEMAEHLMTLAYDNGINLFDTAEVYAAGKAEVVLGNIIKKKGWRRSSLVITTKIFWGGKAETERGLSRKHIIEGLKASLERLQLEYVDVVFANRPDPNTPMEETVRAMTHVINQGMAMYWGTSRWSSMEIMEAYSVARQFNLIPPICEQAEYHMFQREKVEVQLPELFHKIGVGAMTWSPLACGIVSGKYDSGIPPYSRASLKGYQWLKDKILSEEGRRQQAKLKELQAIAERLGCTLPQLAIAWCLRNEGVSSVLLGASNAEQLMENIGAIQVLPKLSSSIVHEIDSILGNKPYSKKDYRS

SMILES | cell count [1] | inhibition [1] | inhibition of aggregation [2] | nuclei count [2] [%] | inhibition [3] | nuclei count [3] [%] | fluorescence slope [4] | NADPH fluorescence slope [5] | slope [6] | inhibition [7] | inhibition [8]
CCOC(=O)c1[nH]c(CSc2nnc(-c3ccc(OC)cc3)o2)c(C(=O)OCC)c1C | 609 | 1.4% (inactive) | -12.6% (inactive) | 124 | -39.2% (inactive) | 119 | -0.304 (inactive) | -5.8e-05 (inactive) | 0.00625 (inactive) | 7.64% (inactive) | 24.1% (inactive)
Cc1ccc(-c2nn3c(C)nnc3s2)cc1N | 385 | 7.5% (inactive) | 9.7% (inactive) | 82 | 4.3% (inactive) | 114 | -0.405 (inactive) | -3e-05 (inactive) | 0.00541 (inactive) | -7.7% (inactive) | -47.2% (inactive)
COCCn1c(SCC(=O)Nc2cccc(OC)c2)nnc1-c1ccc(Cl)cc1 | 467 | 6.7% (inactive) | 8.5% (inactive) | 94.1 | -19.6% (inactive) | 97.1 | -0.598 (inactive) | -2.9e-05 (inactive) | 0.00322 (inactive) | 16.4% (inactive) | 22.6% (inactive)
COc1ccc(NC(=O)CCc2ccccc2)cc1NC(=O)c1ccco1 | 526 | 2.3% (inactive) | 8.7% (inactive) | 88.9 | -61.5% (inactive) | 95.1 | -0.504 (inactive) | -5e-05 (inactive) | 0.0047 (inactive) | 16.7% (inactive) | 37.2% (inactive)
CCOC(=O)CSc1nnc([C@H](C)NC(=O)OC(C)(C)C)o1 | 552 | 12% (inactive) | -32.6% (inactive) | 83.6 | -35% (inactive) | 118 | -0.471 (inactive) | -3.4e-05 (inactive) | 0.00421 (inactive) | 3.34% (inactive) | 14.1% (inactive)
COc1cccc(OC)c1OCCCSc1nc(C)cc(=O)[nH]1 | 402 | -1.6% (inactive) | 1.1% (inactive) | 108 | 24.3% (inactive) | 97.1 | -0.422 (inactive) | -2.1e-05 (inactive) | 0.00519 (inactive) | -9.76% (inactive) | -3.85% (inactive)
Clc1ccc(CSc2nnc(Cn3cnc4ccccc43)o2)cc1 | 618 | -2.5% (inactive) | 20.9% (inactive) | 72.2 | -1.1% (inactive) | 98.2 | -0.48 (inactive) | -1.4e-05 (inactive) | 0.00613 (inactive) | -20.9% (inactive) | -27.5% (inactive)
O=S1(=O)CC(N2CCCCC2)C(N2CCCCC2)C1 (stereo not drawn) | 394 | 3.6% (inactive) | 0.2% (inactive) | 110 | -31.5% (inactive) | 107 | -0.587 (inactive) | -1.5e-05 (inactive) | 0.00686 (inactive) | 15.3% (inactive) | 32.7% (inactive)
CN(C(=O)c1ccco1)c1nnc(C23CC4CC(CC(C4)C2)C3)s1 | 681 | -10% (inactive) | -1.7% (inactive) | 110 | -1.5% (inactive) | 126 | -0.408 (inactive) | -1.5e-05 (inactive) | 0.00459 (inactive) | -30.3% (inactive) | -32.2% (inactive)
COc1ccc(NC2c3ncccc3C(=O)N2Cc2ccccc2)c(OC)c1 (stereo not drawn) | 480 | 1.6% (inactive) | -17% (inactive) | 116 | -31.3% (inactive) | 114 | -0.609 (inactive) | -9.3e-06 (inactive) | 0.00393 (inactive) | 7.6% (inactive) | 15.8% (inactive)
Cc1ccc2c(Cl)cc(Cl)c(OCc3c(C)noc3C)c2n1 | 731 | -1.2% (inactive) | -13.6% (inactive) | 97.3 | -164% (inactive) | 142 | -0.604 (inactive) | 2.6e-05 (inactive) | 0.00543 (inactive) | -17% (inactive) | -0.677% (inactive)
COc1ccc(Cl)cc1S(=O)(=O)n1cnc2ccccc21 | 725 | -4.8% (inactive) | -5.8% (inactive) | 92.3 | -42.3% (inactive) | 104 | -0.403 (inactive) | 9.7e-06 (inactive) | 0.00504 (inactive) | 19.3% (inactive) | 31.3% (inactive)
CCCN1C=CC(=C2C(=O)c3ccccc3C2=O)C=C1 | 418 | 2% (inactive) | 16.6% (inactive) | 44.6 | -7.6% (inactive) | 111 | -0.377 (inactive) | -6.2e-05 (inactive) | 0.00522 (inactive) | 29.8% (inactive) | 89.4% (active)
O=C(NC1=NCCS1)NC12CC3CC(CC(C3)C1)C2 | 357 | -3.3% (inactive) | 6.6% (inactive) | 96.6 | -52.9% (inactive) | 101 | -0.598 (inactive) | -3.4e-05 (inactive) | 0.00362 (inactive) | -1.24% (inactive) | 12.2% (inactive)
CC1=C(C)CC2C(=O)N(c3cccc4ccccc34)C(=O)C2C1 (stereo not drawn) | 705 | -2.3% (inactive) | 1.2% (inactive) | 106 | -28.7% (inactive) | 106 | -0.569 (inactive) | -2.7e-05 (inactive) | 0.00739 (inactive) | 0.65% (inactive) | 28.7% (inactive)
CN(C(=O)c1cc2sccc2n1C)C1CCCCC1 | 227 | 1% (inactive) | 5.1% (inactive) | 80.1 | -64% (inactive) | 116 | -0.487 (inactive) | 2.7e-05 (inactive) | 0.00503 (inactive) | -56.2% (inactive) | -93.3% (inactive)
CCn1nnc(NC(=O)c2ccc(-c3ccc(Cl)cc3)o2)n1 | 391 | -6.7% (inactive) | -20% (inactive) | 129 | -101% (inactive) | 208 | -0.488 (inactive) | -7.1e-05 (inactive) | 0.00611 (inactive) | -111% (inactive) | -103% (inactive)
COc1ccccc1N(CN1CCCC1=O)C(=O)c1c(F)cccc1Cl | 370 | -0.3% (inactive) | 9.3% (inactive) | 84.8 | -15.4% (inactive) | 91.8 | -0.477 (inactive) | -3.8e-05 (inactive) | 0.0058 (inactive) | 12.3% (inactive) | 4.03% (inactive)
C/C=C/COC(=O)c1[nH]c2c(c1C)C(=O)CC(c1ccco1)C2 (stereo not drawn) | 582 | 13.8% (inactive) | 4.4% (inactive) | 3.3 | -141% (inactive) | 97 | -0.496 (inactive) | -1.1e-06 (inactive) | 0.00708 (inactive) | 25.7% (inactive) | 82.7% (active)
CCN=C1SC(CC(=O)Nc2ccccc2OCC)C(=O)N1CC (stereo not drawn) | 613 | -14.1% (inactive) | -12.5% (inactive) | 100 | 0.9% (inactive) | 92.3 | -0.488 (inactive) | -3.2e-05 (inactive) | 0.00493 (inactive) | 12.4% (inactive) | 20.8% (inactive)
Cc1cc(NC(=O)CCC(=O)N(CC(=O)NC2CCCC2)Cc2ccc(F)cc2)no1 | 402 | 0.8% (inactive) | -35.1% (inactive) | 103 | -48.3% (inactive) | 122 | -0.421 (inactive) | -3.6e-05 (inactive) | 0.00498 (inactive) | 14.9% (inactive) | 13.1% (inactive)
O=C(NCC1COc2ccccc2O1)c1ccccc1 (stereo not drawn) | 279 | -1.7% (inactive) | -0.5% (inactive) | 104 | 7.4% (inactive) | 90.3 | -0.62 (inactive) | 3.5e-06 (inactive) | 0.00453 (inactive) | -21% (inactive) | -82.8% (inactive)
COc1cccc(N(C(C)=O)c2nc(C)cc(C)c2C#N)c1 | 278 | 13.4% (inactive) | -28.3% (inactive) | 113 | -47.7% (inactive) | 102 | -0.557 (inactive) | -1.8e-05 (inactive) | 0.00529 (inactive) | 17.6% (inactive) | 28.7% (inactive)
COc1ccc(OC)c(C(=O)COC(=O)c2cc(C)oc2C)c1 | 747 | -9.6% (inactive) | 38.1% (inactive) | 103 | -2.3% (inactive) | 114 | -0.361 (inactive) | 2.4e-05 (inactive) | 0.00558 (inactive) | 6.43% (inactive) | -0.082% (inactive)
COc1ccc(-c2ccc(-c3noc(-c4cccs4)n3)c(OC)n2)cc1 | 391 | 6.8% (inactive) | 20.7% (inactive) | 95.6 | -18.2% (inactive) | 102 | -0.0459 (active) | -6.5e-07 (inactive) | 0.00541 (inactive) | -28.9% (inactive) | -86.9% (inactive)
N#Cc1ccccc1Cn1c(=O)n(Cc2ccc(C(=O)NCc3ccco3)cc2)c(=O)c2ccccc21 | 689 | -11.4% (inactive) | -4.5% (inactive) | 83.9 | -47.4% (inactive) | 92.1 | -0.5 (inactive) | 2e-05 (inactive) | 0.00719 (inactive) | 1.35% (inactive) | -0.0219% (inactive)
CCCC(CCC)C(=O)NCCN1CCOCC1 | 412 | -2% (inactive) | 6.3% (inactive) | 97 | -22.1% (inactive) | 90.6 | -0.494 (inactive) | -3.5e-05 (inactive) | 0.0054 (inactive) | 11% (inactive) | 28.6% (inactive)
O=C(c1ccc2c(c1)OCCO2)C1CCN(C(=O)c2ccc(F)cc2)CC1 | 326 | -10% (inactive) | -12% (inactive) | 110 | -77.5% (inactive) | 126 | -0.514 (inactive) | -4.4e-05 (inactive) | 0.00672 (inactive) | 7.11% (inactive) | -2.46% (inactive)
